Screening results from PubChem.
FLuc modulator: firefly luciferase modulation, counter-screen for miR-21 project | P08659 | purified FLuc, Km substrates, luminescence inhibition | Potency, µM (doses to about 57.5 µM), without a hit: at the highest dose activity change, negative = inhibition, most hits filed as inhibitors | actives 6.9% (n = 360,000);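 also: plate controls were vehicle for no effect and reference inhibitor for full effect; nearly all actives have a fitted effect of over 55% in size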
Target sequence (P08659 whole entry, looked up): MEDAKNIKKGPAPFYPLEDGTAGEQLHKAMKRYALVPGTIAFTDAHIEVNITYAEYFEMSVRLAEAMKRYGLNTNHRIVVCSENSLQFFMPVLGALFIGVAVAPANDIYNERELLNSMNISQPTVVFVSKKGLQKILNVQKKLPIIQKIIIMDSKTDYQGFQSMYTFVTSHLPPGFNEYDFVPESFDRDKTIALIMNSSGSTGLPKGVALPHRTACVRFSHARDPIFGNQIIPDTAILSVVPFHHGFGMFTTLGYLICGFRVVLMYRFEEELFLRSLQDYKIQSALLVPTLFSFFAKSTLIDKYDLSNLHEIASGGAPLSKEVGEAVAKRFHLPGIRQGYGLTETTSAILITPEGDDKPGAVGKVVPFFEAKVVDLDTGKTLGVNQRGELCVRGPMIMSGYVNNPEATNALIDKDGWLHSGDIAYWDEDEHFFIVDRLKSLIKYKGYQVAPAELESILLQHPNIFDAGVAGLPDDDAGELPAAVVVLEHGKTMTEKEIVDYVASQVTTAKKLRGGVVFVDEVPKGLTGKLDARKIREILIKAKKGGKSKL
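Biochemical qHTS of compounds, final roughly 60 µM downward over six points, against 10 nM purified firefly luciferase using Km concentrations of substrates (10 uM D-luciferin, 10 uM ATP) in Tris acetate pH 7.5 buffer; luminescence output.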
ELG1 genotox: induces genotoxicity in HEK293T cells with luciferase-tagged ELG1; HEK293T ELG1-luciferase reporter, luminescence, 16 h; Potency, µM (highest dose often 46 µM), inactives show top-dose activity change, positive = activation, hits mostly activators; actives 1.3% (n = 330,000); also: % of control where 0% means no effect; nearly all actives have a fitted effect of over 60% in size
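HEK293T cells expressing luciferase-tagged ELG1 were exposed to compound or DMSO vehicle for 16 hr at 37 °C and 5% CO2. Luciferase activity was then measured with ONE-Glo after 30 min at room temperature.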
Rab9 prom act: activates the Rab9 promoter; Huh7 Rab9 promoter-luciferase reporter, luminescence, 24 h; Potency, µM (doses to about 9.22 µM), for the others: top-dose activation, negative = inhibition, most hits filed as activators; actives 2.8% (n = 320,000); AID 485297; also: % of control where 0% means no effect; nearly all actives have a fitted effect of over 60% in size
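Quantitative HTS format; Huh7 Rab9-luciferase reporter cells (1500/well) receive compound 2 h post-plating, incubate 24 h at 37 °C, then get luciferase reagent for 10 min before luminescence reading.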
SMN2 splice up: increases expression of the SMN2 splice variant | AID 1458 | HEK293 SMN2-luciferase splicing reporter, luminescence, 30-36 h | Potency, µM (top dose mostly 46.1 µM), inactives show at the highest dose activity change, positive = activation, most hits filed as activators | actives 2.8% (n = 210,000); also: % of control where 0% means no effect; nearly all actives have a fitted effect of over 55% in size
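HEK293 cells carry an SMN2 minigene-luciferase reporter in which exon 7 inclusion puts luciferase in frame. Cells were seeded at 2000 cells/well, attached for 10-12 hours, then exposed to compounds for 30-36 hours at 37C before ONE-Glo luminescence.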
NPC1 prom act: activates the NPC1 promoter | Potency, µM (doses to about 9.22 µM), for the others: at the highest dose activation, most hits filed as activators | Huh7 NPC1 promoter luciferase reporter, 24 h | actives 2.4% (n = 320,000) | AID 485313; also: % of control where 0% means no effect; nearly all actives have a fitted effect of over 60% in size
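Luminescence from an NPC1 promoter-driven luciferase reporter in stably transfected Huh7 cells was measured after 24 h compound treatment at 37 °C, followed by 10 min ambient incubation with luciferase detection reagent.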
uPA surface inh: cell surface uPA generation inhibition. Potency, µM (series often up to 38.3 µM), for inactives: at the highest dose activity change, negative = inhibition, most hits filed as inhibitors. AID 540303. cell surface uPA generation assay, qHTS. actives 0.31% (n = 330,000); active = well fitted inhibition curve with a large enough effect; inconclusive = small, poorly fitted or top-dose-only effect; inactive = no such curve, though single readings can be large or run the other way; tested in mouse RAW 264.7 cells; also: % is scaled to controls: 0 for no effect and ±100 for the full control effect; nearly all actives have a fitted effect of over 55% in size
Active calls of the source: *; ? = inconclusive; / = no result shown; [ ] = another dose, or the depositor's remark. In the library only some 7.3% were active in any assay of this set; here they are far more common. Unless noted, calls follow the shape of the dose curve; as a rule, active = well fitted curve in the direction sought with a large enough effect; inconclusive = small, poorly fitted or top-dose-only effect, or another doubt; inactive = no such curve, though single readings can be large; an effect the other way counts as inactive or inconclusive. Potency is read from the fitted curve at half-maximal effect.

SMILES	FLuc modulator	ELG1 genotox	Rab9 prom act	SMN2 splice up	NPC1 prom act	uPA surface inh
Cc1ccc(F)cc1NC(=O)CCc1c(C)nn(-c2ccc(N3CCCCC3)nn2)c1C	11µM*	8%	30%	/	?	-6%
CCN(CC)S(=O)(=O)c1ccc(C(=O)Nc2cc(C)cc(C)c2)cc1	-12%	-1%	0%	-9%	-2%	0%
CSc1nc2ccc3nc(NC(=O)c4ccccc4)sc3c2s1	?	?	3.5µM*	?	3.2µM*	-22%
CCCCNc1cnn(-c2ccccc2)c(=O)c1Cl	-17%	?	?	?	22%	/
O=C(CCCC(=O)OCC(=O)c1cccs1)Nc1ccc(Oc2ccccc2)cc1	21µM*	-3%	-2%	5%	1%	2%
CS(=O)(=O)N1CCN(c2ccc(NC(=O)c3ccccc3)cc2)CC1	?	?	1.8µM*	10µM*	3.5µM*	-2%
COc1ccc(Br)cc1CNC(=O)CCCn1c(=O)c2cccn2c2ccccc21	-7%	/	/	/	/	/
COCCCN=C1NN=C(c2cc(C)n(Cc3ccccc3Cl)c2C)CS1	12µM*	?	23%	?	-4%	-3%
Cc1ccc(NC(=O)CSCC(=O)O)cc1	2%	1%	14%	/	-5%	5%
COc1cccc(C(=O)Nc2cccc(NC(C)=O)c2)c1	?	3%	-1%	-1%	-5%	/
Cc1cccc(OCc2nc(CC(=O)Nc3ccc(C)cc3C)cs2)c1	-11%	/	/	/	/	/
Cc1ccc(C(=O)Nc2nc(-c3cccnc3)cs2)o1	21µM*	1%	21%	16%	19%	6%
CC(=O)c1c(C)[nH]c(C(=O)Nc2cc(F)ccc2C)c1C	1%	2%	-1%	/	2%	-1%
Clc1ccc(-c2cn3cccnc3n2)cc1Cl	17µM*	?	?	?	?	-3%
Cc1cc(NC(=O)c2cccc([N+](=O)[O-])c2)no1	0%	6%	0%	/	-2%	-2%
Cc1cc(Cl)ccc1OCC(=O)NNC(=O)c1cccnc1	19µM*	-4%	17%	/	1%	3%
CCOC(=O)c1cc(-c2ccc(/C=C3/C(=O)N(c4ccc(C(=O)O)cc4)N=C3C)o2)ccc1Cl	?	4%	-9%	/	-12%	-6%
C=CCn1cccc(C(=O)Nc2ccc(C)c(C)c2)c1=O	11µM*	?	2.2µM*	/	1.6µM*	2%
CN(C)S(=O)(=O)Nc1cccc(-c2cn3c(n2)SCC3)c1	-4%	0%	-1%	/	-1%	-15%
CCOc1ccccc1NC(=O)c1ccccc1-c1nc(-c2ccccc2OC)no1	11µM*	-18%	6%	/	2%	2%
O=C(Nc1nnc2n1CCS2)c1ccccc1C(F)(F)F	0%	/	/	/	/	/
COc1ccc(NC(=O)c2noc3c2CCC3)cc1	2.7µM*	?	0.5µM*	10µM*	1.4µM*	-3%
COc1ccc(/C=C2\Oc3cc(OCC(=O)N4CCC[C@H]4C(=O)O)ccc3C2=O)cc1OC	1.3µM*	-1%	-3%	/	-2%	-2%
CCOCCO	/	/	/	4%	/	/
CCN(CC)c1ccc(/C=N/NC(=O)c2nnn(-c3nonc3N)c2C(C)C)c(O)c1	19µM*	-10%	-34%	/	-14%	-1%
SMILES	FLuc modulator	ELG1 genotox	Rab9 prom act	SMN2 splice up	NPC1 prom act	uPA surface inh
O=c1c2ccccc2sn1-c1nccs1	8.5µM*	-3%	-1%	6%	1%	0%
CCOC(=O)c1c(C)[nH]c(CCC(=O)NCc2ccc(CC)cc2)c1C	3%	/	/	/	/	/
COc1ccc(/C=N/NC(=O)c2ccoc2C)cc1O	?	?	24%	?	12%	-5%
COC(=O)C(C(=O)OC)C(Cc1cc(F)cc(F)c1F)NC=O (stereo not given)	/	/	/	10%	/	/
O=C(O)c1ccc2c(c1)C(=O)N([C@]1(C(=O)O)C[C@H]1c1ccccc1)C2=O	-1%	/	2%	/	1%	/
O=C(/C=C/c1ccccc1)N1CCN(c2ccccn2)CC1	?	5%	1%	-4%	0%	-4%
CC(C)(C)NS(=O)(=O)c1ccc(NC(=O)c2cc(-c3ccccc3)nc3ccccc23)cc1	-6%	-11%	0%	5%	-4%	0%
O=C(OCC(=O)N1CCN(C(=O)c2ccco2)CC1)c1cc(-c2cccc(Br)c2)nc2ccccc12	9.5µM*	-23%	-6%	-12%	1%	-2%
CCCCNC(=S)Nc1ccc(F)cc1	3%	-2%	-2%	/	0%	0%
CCC(=O)n1nc(-c2ccc(Cl)cc2)nc1SC	?	?	?	13µM*	28%	1%
CC1(C)COC(c2coc3ccccc3c2=O)OC1	17µM*	?	27%	?	29%	1%
Cc1ccc(-n2cc(CNCCCn3ccnc3C)c(-c3ccc(F)cc3)n2)cc1	24µM*	1%	-4%	/	-2%	-3%
O=C(Nc1ccc(N2CCOCC2)cc1)c1cc2c(s1)CCCCC2	19µM*	2%	-9%	-16%	-1%	-5%
CC1=C(c2ccc(C)c(C)c2)S(=O)(=O)N=C1N1CCC(C(=O)NC(C)Cc2ccco2)CC1 (stereo not given)	5%	/	/	-9%	/	/
CCN1CCN(c2csc3ccc(C)cc3c2=O)CC1	12µM*	/	/	/	/	/
O=C(N/N=C/c1ccc(Sc2ccccn2)o1)c1cc2ccccc2cc1O	15µM*	13%	0%	?	-3%	2%
Brc1cccc(Nc2nc(-c3cccnc3)cs2)c1	9.5µM*	?	21%	/	?	-5%
Cc1cc(C)cc(NC(=O)CCCN2C(=O)COc3ccc(C)cc32)c1	-4%	/	/	-12%	/	/
Cc1cc(OCC(=O)Nc2sc3c(c2C(N)=O)CCCC3)ccc1C(C)C	0%	/	/	-2%	/	/
COc1ccc(-c2csc(NC(=O)Cc3ccccc3F)n2)c(OC)c1	?	1%	11%	/	5%	5%
COc1ccc(CNC(=O)c2csc(Cc3ccccc3)n2)cc1	19µM*	7%	19%	?	4%	2%
CN(C)c1ccc(/C=C/C(=O)c2c(O)c3ccccc3oc2=O)cc1	21µM*	10%	?	/	24%	-7%
O=C(NCCc1cccc(Cl)c1)c1ccc2c(c1)OCO2	1.5µM*	2.6µM*	0.45µM*	/	0.32µM*	?
Cc1ccc(-n2cnnn2)cc1S(N)(=O)=O	-1%	/	/	/	/	/
CC(=O)COc1ccc2c3c(c(=O)oc2c1C)CCCCC3	-18%	7.3µM*	?	?	?	-19%
N/C(Cc1cccs1)=N\OC(=O)COc1ccc(Cl)cc1Cl	15µM*	16µM*	23%	41%	28%	0%
Cc1sc(NC(=O)c2ccco2)c(CN2CCN(c3ccccn3)CC2)c1C	6µM*	4%	10%	/	8%	8%
NCc1cccc(-n2cccn2)c1	1%	3%	-3%	-7%	2%	1%
